Measurements: PubChem BioAssay AID488905 (Broad Institute, 2010)
Potency and affinity values are given separately. Results filed as inconclusive are left out. Where a call stands in place of a potency, no number is given. The source made the active and inactive calls.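 The calls were made as follows: active = growth inhibition lowering dye signal, with fitted half-maximal dose at most ten times the top valid dose; inconclusive = flat curve inhibiting 30 to 70 percent, or unreliable fit; inactive = the rest, including effects in the opposite direction.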

Experiment: resistant Candida growth with fluconazole co-treatment – CaCi-8 strain, Alamar Blue, dry powder, set 3, dose response (AID 488905)
Conditions: C. albicans CaCi-8 + fluconazole, 48 h; series mostly up to 26 µM

Structure (SMILES)	outcome
Cn1ccnc1N1CCN(C(=O)c2ccc(Cl)cc2)CC1	inactive
COc1cccnc1N1CCN(C(=O)c2ccc(Cl)cc2)CC1	inactive
O=C(c1ccc(Cl)cc1)N1CCN(c2cccc(C(F)(F)F)n2)CC1	inactive
O=C(c1ccccc1)N1CCN(c2ccccn2)CC1	inactive
COCCC(=O)N1CCN(c2ccccn2)CC1	inactive
Cc1cccc(N2CCN(C(=O)c3ccc(Cl)cc3)CC2)n1	inactive
O=C(c1ccc(Cl)cc1)N1CCN(c2cnccn2)CC1	inactive
